# Measurements published in PubChem BioAssay.
# Activity calls are given as the source filed them.
# Legend:
# [1] = A549 cell viability effects, profiling panel, calcein-AM fluorescence, 48 h, basal (AID 1162); details: higher = more signal
# [2] = adipocyte viability effects, profiling panel, cell-based, 3T3-L1 adipocytes, calcein-AM fluorescence, 48 h, basal (AID 1163); details: 3T3-L1 adipocytes viability, higher = more signal
# [3] = HepG2 cell viability effects, profiling panel, calcein-AM fluorescence, 48 h, basal (AID 1164); details: higher = more signal
# [4] = MM1S cell viability effects, profiling panel, calcein-AM fluorescence, 48 h, basal (AID 1165); details: higher = more signal;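 note: viability of MM1S multiple myeloma cells under basal unstimulated conditions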
# [5] = basal RPMI8226 viability, no added stimulus, profiling panel, cell-based, calcein-AM fluorescence, 48 h, PK04 Diversity Set (AID 1166); details: RPMI8226 myeloma viability, higher = more signal;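 note: cells grown under basal conditions without added stimulus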
# [6] = basal HepG2 mitochondrial membrane potential changes, profiling panel, cell-based, JC-1 fluorescence, 24 h, 100 nL compound (AID 1167); details: higher = more signal
# [7] = basal 3T3-L1 adipocyte mitochondrial potential changes, profiling panel, cell-based, JC-1 fluorescence, 3T3-L1 adipocytes, 24 h, 100 nL compound (AID 1168); details: JC-1 mitochondrial fluorescence, higher = more signal, called active from +8 up or from −8 down
# [8] = basal RPMI8226 mitochondrial membrane potential changes, profiling panel, cell-based, JC-1 fluorescence, 24 h, 100 nL compound (AID 1169); details: RPMI8226 myeloma, JC-1 mitochondrial potential fluorescence, higher = more signal
# [9] = basal MM1S mitochondrial membrane potential changes, profiling panel, cell-based, JC-1 fluorescence, 24 h, 100 nL compound (AID 1170); details: higher = more signal
# [10] = A549 lung cancer cell viability effects, profiling panel, resazurin fluorescence, 24 h, PK04 Diversity Set (AID 1171); details: higher = more signal, called active from +8 up or from −8 down
# Note: test concentration not given here.
SMILES,z-score [1],z-score [2],z-score [3],z-score [4],z-score [5],z-score [6],z-score [7],z-score [8],z-score [9],z-score [10]
C[C@@H](c1ccccc1)N1C(=O)[C@H]2[C@H]3[C@H](O)[C@H](O)CC(=NOC[C@@H](O)COCc4ccco4)[C@H]3CC[C@H]2C1=O,-0.428,0.565,-0.187,0.352,-1.83,-0.137,-0.387 (inactive),-0.84,-0.0829,-0.268 (inactive)
O=C1[C@H]2CCn3c(=O)n(-c4ccccc4)c(=O)n3[C@H]2[C@H](O)[C@@H]2O[C@H]12,0.0313,-0.226,-0.352,-1.32,-0.19,-0.237,-0.169 (inactive),-0.104,-0.351,-0.331 (inactive)
O=C1C=C[C@@H](O)[C@@H]2[C@@H]3C(=O)N(Cc4ccc5c(c4)OCO5)C(=O)[C@@H]3CC[C@@H]12,-0.0516,0.493,0.0311,-0.186,0.0706,-0.214,-0.0146 (inactive),0.0398,0.652,-0.701 (inactive)
CSCC[C@@H]1NC(=O)CC=C[C@@H](C)COC(=O)[C@H](C)COC1=O,0.137,0.641,0.929,0.434,0.798,1.16,0.766 (inactive),0.0761,0.975,-0.365 (inactive)
COC(=O)[C@H](C)NC(=O)CCC1CC(OC(=O)NCc2ccc3c(c2)OCO3)CC2(CCCC(COC(=O)NCCc3ccc(Cl)cc3)O2)O1 (stereo not given in full),-0.508,0.38,-0.796,-0.99,-1.27,0.718,-0.527 (inactive),-0.342,-0.864,1.02 (inactive)
COC(=O)[C@H](C)NC(=O)CCC1CC(OC(=O)NCc2cccc3ccccc23)CC2(CCCC(COC(=O)NCCc3ccccc3OC)O2)O1 (stereo not given in full),-0.932,-1.02,-1.44,-3.38,-1.79,-0.525,-0.309 (inactive),0.179,-1.33,0.642 (inactive)
O=C1C[C@@H](O)[C@@H](O)[C@@H]2[C@@H]3C(=O)N(C4CCCCC4)C(=O)[C@@H]3CC[C@@H]12,0.112,0.0679,0.236,-0.0357,0.313,0.0325,-0.907 (inactive),0.0121,-0.377,-0.732 (inactive)
CC(CCC(=O)OC[C@H]1O[C@H](C#Cc2ccccc2)C=C[C@@H]1Oc1ccc(C)cc1)=NOC(C)CN1CCCCc2nc(C)c(C)cc21 (stereo not given in full),0.393,-0.239,0.0574,-2.15,-1.73,1.34,-2.02 (inactive),-0.325,-0.737,0.599 (inactive)
CCOC(=O)[C@H](Cc1ccccc1)NC(=O)CCC1CC(OC(=O)NCCc2ccc(F)cc2)CC2(CCCC(COC(=O)NCc3cccc(C(F)(F)F)c3)O2)O1 (stereo not given in full),-0.754,0.15,-0.875,-0.0822,-1.82,0.502,-0.306 (inactive),0.562,0.464,1.39 (inactive)
CC(C)=CCCC(C)=CCON=C1C[C@@H](O)[C@@H](O)[C@@H]2[C@@H]3C(=O)N([C@@H](C)c4ccccc4)C(=O)[C@@H]3CC[C@@H]12,-0.412,0.934,-0.341,0.176,-0.249,-0.781,-0.598 (inactive),0.0813,0.114,-0.21 (inactive)
CCN1C(=O)[C@H]2[C@H]3[C@H](O)[C@H](O)CC(=NOC(C)CN4CCCc5nc(C)c(C)cc54)[C@@H]3CC[C@H]2C1=O (stereo not given in full),0.355,-0.769,-0.283,-1.78,-0.99,0.128,-0.886 (inactive),0.534,-0.902,-0.696 (inactive)
CO[C@@H]1C=CCC(=O)N[C@@H](C)C(=O)OC[C@@H](OC)[C@H](C)C=CCC(=O)OC[C@H]1C,0.234,0.374,0.0804,0.316,0.389,0.589,-0.848 (inactive),0.674,0.704,0.474 (inactive)
CCOC(=O)[C@H](CC(C)C)NC(=O)CCC1CC(OC(=O)NCc2ccc3c(c2)OCO3)CC2(CCCC(COC(=O)NCc3ccccc3)O2)O1 (stereo not given in full),-0.547,-0.654,-1.38,-3.45,-1.58,-0.439,0.195 (inactive),0.0575,0.277,1.06 (inactive)
COC(=O)[C@H](C)NC(=O)CCC1CC(OC(=O)NCCc2ccc(F)cc2)CC2(CCCC(COC(=O)NCC3CCCCC3)O2)O1 (stereo not given in full),-0.111,0.851,-1.36,-0.574,-1.85,-0.717,0.497 (inactive),0.785,-0.771,0.541 (inactive)
CO[C@@H](C1CCCCC1)[C@@H](C)[C@H](OCc1cccc(Br)c1)[C@@H](C)CO,-2.34,-0.348,-2.22,-3.02,-4.04,-4.59,0.408 (inactive),-1.11,-0.184,-1.21 (inactive)
